DT40 TDP1 CPT: growth inhibition of DT40 Tdp1-/-;hTDP1 cells with camptothecin (screen for TDP1 inhibitors); chicken DT40 Tdp1-/-;hTDP1 cells + 20 nM CPT, ATP luminescence, 48 h; 420,000 tested, 12% active; AID 686979; Potency, µM (doses to about 46.2 µM), for the others: top-dose activity change, negative = growth inhibition, hits mostly inhibitors; further: potency means the concentration at half of the fitted maximal effect; nearly all actives have a fitted effect of over 55% in size
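Chicken DT40 Tdp1-/- cells stably complemented with human TDP1 were seeded at 400 cells/well in medium containing 20 nM camptothecin, exposed to pin-transferred compounds, and grown at 37 °C for at least 48 hr. Viability was read as ATP luminescence.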
HT1080-NT tox: kills 2HG-producing HT-1080-NT fibrosarcoma cells; HT-1080-NT fibrosarcoma viability, CellTiter-Glo ATP luminescence, 48 h; Potency, µM (highest dose often 46.1 µM), for the others: at the highest dose activity, negative = less viability, most hits filed as cytotoxic; 360,000 tested, 1.6% active; AID 686970;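 further: NT is the 2HG producing partner of a matched IDH1 knockdown line; potency means the concentration at half of the fitted maximal effect; 0% = DMSO-treated cells and -100% = media-only wells without cells; nearly all actives have a fitted effect of over 55% in size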
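Toxicity toward the 2HG-producing NT line was scored as %Activity, normalised to DMSO and no-cell wells, from CellTiter-Glo luminescence after 48 hours' treatment.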
TDP1 cell noCPT: qHTS for Inhibitors of human tyrosyl-DNA phosphodiesterase 1 (TDP1): qHTS in cells in absence of CPT | DT40 Tdp1-/- hTDP1 cells, no CPT, ATP luminescence, 48 h | Potency, µM (series often up to 46.2 µM), without a hit: at the top dose activity change, negative = growth inhibition, usual class: inhibitors | 420,000 tested, 15% active | AID 686978, 2013; further: potency means the concentration at half of the fitted maximal effect; nearly all actives have a fitted effect of over 55% in size
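Chicken DT40 Tdp1-/- cells stably complemented with human TDP1 were seeded at 400 cells/well with DMSO in place of 20 nM camptothecin. After compound pinning, cells grew at least 48 hr at 37 °C; viability read by CellTiter-Glo luminescence.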
HT1080 IDH1KD tx: kills HT-1080 cells with IDH1 knockdown | HT-1080 IDH1 knockdown viability, ATP luminescence, 48 h | Potency, µM (titrated, usually from 46.1 µM), for inactives: top-dose activity, negative = toxicity, most hits filed as cytotoxic | 360,000 tested, 2% active;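 further: potency means the concentration at half of the fitted maximal effect; 0% = DMSO wells and -100% = cell-free medium wells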
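CellTiter-Glo luminescence after 48 h compound exposure at 37 degrees C of IDH1-knockdown HT-1080 cells in 5% FBS RPMI. %Activity scaled between DMSO wells and cell-free media wells, with curves fitted and assigned curve classes.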
IL-1B inflam inh: inhibitors of inflammasome signaling (IL-1 beta secretion) | THP-1 LPS/ATP IL-1B secretion, AlphaLISA, 16 h; stronger effect = lower value | activity change, % at 57.5 µM | 360,000 tested, 4.7% active | AID 743279; in the data active means activity change below about -50%; inconclusive means mostly about -30% to -49%
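THP-1 cells pretreated 1 hr with compounds (up to 57.5 uM final), then stimulated with LPS (250 ng/mL final) plus ATP (1.25 mM final); secreted IL-1B measured by AlphaLISA after 16 hr, decreased signal indicating inhibition.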
ELG1 repair inh: blocks ELG1-dependent DNA repair in HEK293T cells; HEK293T ELG1-luciferase reporter, luminescence, 16 h; DNA damage induced by 5-fluorouridine; Potency, µM (top dose mostly 46.1 µM), for the others: top-dose activity change, negative = inhibition, usual class: inhibitors; 330,000 tested, 2.3% active; further: potency means the concentration at half of the fitted maximal effect; nearly all actives have a fitted effect of over 55% in size
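Cells (2,000 per well) received 5-fluorouridine plus test compound or DMSO and were incubated 16 hr at 37 °C, 5% CO2. Luciferase activity was read by luminescence 30 min after ONE-Glo addition; signal suppression marked inhibition of damage-induced ELG1 function.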
Numbers without * were called inactive; u = inconclusive; x = not tested or not shown; [ ] = dose if it differs, or a comment. Compounds with a hit are over-represented: about 19% of the library has one in this group of screens. Unless noted, the call rests on the fitted dose curve; in most records, active means well fitted curve in the direction sought with a large enough effect; inconclusive means small, poorly fitted or top-dose-only effect, or another doubt; inactive means no such curve, though single readings can be large; an effect the other way counts as inactive or inconclusive. Unless noted, on the % scale 0 is the no-effect control and ±100 the full control effect.

SMILES	DT40 TDP1 CPT	HT1080-NT tox	TDP1 cell noCPT	HT1080 IDH1KD tx	IL-1B inflam inh	ELG1 repair inh
Cc1ccccc1N1CCN(c2ncnc3c2cnn3Cc2ccc(Cl)cc2)CC1	13µM*	-5%	13µM*	-12%	u	u
N#CC1=CC2CN(Cc3ccccc3)C1C1C(=O)N(c3ccccc3)C(=O)C21 (stereo not given)	u	12%	u	10%	0	x
Cc1nc2ccccc2c2c1CC(C(C)(Cl)Br)O2 (stereo not given)	6.5µM*	u	3.7µM*	u	39	u
O=C(Nc1ccc(C(=O)N2CCCc3ccccc32)cc1)c1cccs1	8%	13%	u	-2%	-80*	-13%
Cc1ccc(S(=O)(=O)Nc2nc(CN3CCOCC3)nc3sc(C(=O)O)c(C)c23)cc1	0%	18%	-3%	10%	1	x
CN(C)/C=C1\Cc2ccccc2C1=O	33µM*	3%	-95%	-6%	-3	u
Cc1ccc(Nc2nnc(SC(C)C(=O)NCC3CCCO3)s2)cc1 (stereo not given)	u	6%	-16%	10%	-7	u
COc1cccc(-n2c(=O)c3c4c(sc3n(Cc3ccc(F)cc3Cl)c2=O)CCCC4)c1	-9%	x	u	x	x	x
O=S(=O)(Nc1ccc(NS(=O)(=O)c2ccccc2)c2ccccc12)c1ccccc1	-17%	-4%	u	-21%	-5	x
CC(C)c1ccccc1NC(=S)NC1CCN(Cc2ccccc2)CC1	u	0%	u	1%	u	-13%
CCN1CC(CNCc2cn(-c3ccc(OC)cc3)nc2-c2ccccc2Cl)CC1=O (stereo not given)	u	-22%	u	1%	-51*	7%
CC(C)[C@@H]1CC2=C(C(=O)OC(C)(C)O2)[C@H](CCc2ccccc2)O1	u	-15%	u	16µM*	17	x
O=S(=O)(CCN1CCCCC1)CCS(=O)(=O)CCN1CCCCC1	u	16%	-27%	15%	-71*	x
COc1ccc2c(-c3ccc(SC)cc3)c(-c3ccc(S(C)(=O)=O)cc3)sc2c1	u	3%	u	6%	0	-1%
COc1ccc(/C=N/NC(=O)c2ccc(COCC(F)(F)C(F)F)cc2)cc1	6%	4%	-2%	-8%	-12	-1%
CCOC(=O)C1(Cc2ccccc2)CCN(Cc2csc(C(C)=O)c2)CC1	-24%	-6%	u	-14%	-61*	3%
O=S(=O)(NCC1CCC(NS(=O)(=O)c2c(F)cccc2F)CC1)c1ccc2c(c1)OCCO2 (stereo not given)	x	x	x	x	x	8%
CCOC(=O)N(C)c1c(CC)nc2c(OCc3cc(Cl)cc(Cl)c3)cccn12	u	u	21µM*	u	u	x
COc1cc(NC(=O)CN2c3cccc4cccc(c34)S2(=O)=O)cc(OC)c1OC	u	-11%	21µM*	u	-13	-26%
COCC(=O)N1CCC2(CCCN(Cc3ccccc3OC)C2)CC1	25%	x	4%	x	x	x
CCCCCN1C2=NCCN2c2ccccc21	29µM*	-15%	16µM*	-1%	-2	-11%
CCOC(=O)C1CCN(CC(=O)Nc2ccc(OC)c(Cl)c2)CC1	-2%	-1%	-3%	15%	0	u
O=C(CSc1nc2ccccc2c(=O)[nH]1)Nc1ccc(C(=O)O)cc1	4%	14%	-3%	7%	-5	22%
CC1CCCN(c2ccc(/C=C(\C#N)c3nn(-c4ccccc4)c(N)c3C#N)cc2[N+](=O)[O-])C1 (stereo not given)	u	-2%	21µM*	-6%	u	-26%
COc1ccccc1NC(=O)C(C)Sc1nc(-c2ccccc2)cn1N (stereo not given)	u	1%	-27%	4%	5	-9%
SMILES	DT40 TDP1 CPT	HT1080-NT tox	TDP1 cell noCPT	HT1080 IDH1KD tx	IL-1B inflam inh	ELG1 repair inh
CC(C)(C)c1cccc(C2(O)C(=O)c3ccccc3C2=O)c1O	u	-20%	9.2µM*	u	-25	-22%
O=C(Cc1cccc(NC(=O)C2CCCN(C(=O)C3CCCCC3)C2)c1)Nc1cccc(C(=O)N2CCOCC2)c1 (stereo not given)	-6%	14%	-15%	12%	4	x
O=C(NCc1ccc(Cl)cc1Cl)c1cccc(N2CCCS2(=O)=O)c1	16µM*	x	u	x	x	x
COc1ccc(C(C)=O)cc1CSc1nnc(Nc2c(C)cccc2C)s1	21µM*	0%	u	5%	-28	-16%
COc1cccc(CNCCSc2nnnn2C)c1OCc1ccc(Cl)cc1Cl	16µM*	x	23µM*	x	x	x
COc1cc(O)c2c(=O)c3c(O[C@H]4O[C@@H](CO)[C@H](O)[C@@H](O)[C@@H]4O)ccc(O)c3oc2c1	-17%	8%	1%	19%	0	8%
CC(C)c1ccc(NC(=S)NC2CCN(Cc3ccccc3)CC2)cc1	u	u	23µM*	u	-89*	-5%
CN(Cc1ccccc1)C(=O)[C@@H]1CCCN1C(=O)[C@@H]1CCCN1C(=O)c1cccs1	-2%	11%	-2%	10%	43	x
Cc1cc(N)n2nc(C)c(-c3ccc(Cl)cc3)c2n1	u	u	u	u	-1	8%
COc1ccc(-c2nc3ccc(NS(C)(=O)=O)cc3o2)cc1	-10%	x	-16%	x	x	x
CN1CCn2cnc(C(=O)NCCCCCNC(=O)OC(C)(C)C)c2C1=O	0%	-3%	5%	-3%	-2	x
Cc1ccc(CNC(=O)CCn2ccc3cc(S(=O)(=O)N4CCCC4)ccc32)cc1	u	-13%	u	-19%	13	0%
O=C(Cn1c(=O)n(-c2ccc(Cl)cc2)c(=O)c2sc3ccccc3c21)NC1CCCC1	13µM*	x	18µM*	x	x	x
O=c1oc2cc(O)ccc2c2oc3cc(O)ccc3c12	u	-10%	23µM*	-21%	10	u
